# Assay results taken from PubChem BioAssay (NCI).
# The panel holds about 83,000 compounds, 20% with a hit somewhere; the sample as a whole holds those more often.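 Interpretation: 100, growth as untreated; towards 0, rising growth inhibition; 0, no net growth; 0 to -100, cell death. Compounds scoring below 10 were considered active.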 Calls of active or inactive are those of the source.
# System: HL-60(TB) leukemia
# Test: NCI-60 one-dose screen, 48 h (100 = growth as untreated, 0 = no growth, -100 = all killed)
# Details: 10 µM unless noted
row,Structure (SMILES),growth
1,Cc1ccc(OCCOCCOCCOCCOCCOc2ccc(C)n(O)c2=S)c(=S)n1O,-16.5% (active)
2,COc1ccc(/C(CS(=O)(=O)c2ccccc2)=N\O)cc1,99.5% (inactive)
3,O=C(O)/C=C\C(=O)Nc1cccc2ccccc12,56.7% (inactive)
4,C#CC(C(C)C)N(CCO)CCCC (stereo not given),108% (inactive)
5,CN1CCN(C(=O)[C@@]2(C)CC[C@]3(C)CC[C@]4(C)C(=CC[C@@H]5[C@@]6(C)C/C(=C/c7ccncc7)C(=O)C(C)(C)[C@@H]6CC[C@]54C)[C@@H]3C2)CC1,-8.87% (active)
6,c1ccc(COc2ccc(Nc3ncnc4c3cnn4-c3ccccc3)cc2)cc1,99.8% (inactive)
7,C=C(NC(=O)C(=C)NC(=O)c1csc(C2=NC3c4csc(n4)C4NC(=O)c5csc(n5)C(C(C)(O)C(C)O)NC(=O)C5CSC(=N5)C(=CC)NC(=O)C(C(C)O)NC(=O)c5csc(n5)C3(CC2)NC(=O)C(C)NC(=O)C(=C)NC(=O)C(C)NC(=O)C(C(C)CC)NC2C=Cc3c(C(C)O)cc(nc3C2O)C(=O)OC4C)n1)C(N)=O (stereo not given),3.83% (active)
8,C#CCN(CCCOc1ccc(Cl)cc1Cl)CCCSC(=O)CCCCCN1/C(=C\C=C2/CCCC(/C=C/C3=[N+](CCCCCC(=O)[O-])c4ccccc4C3(C)C)=C2Cl)C(C)(C)c2ccccc21,-44.2% (active)
9,COc1ccccc1-n1c(-c2csc(NC(C)=O)n2)n[nH]c1=S,96.6% (inactive)
10,CCCn1c(=S)sc2c(Cl)nc(C)nc21,130% (inactive)
11,N#CC1=C(N)Oc2nc[nH]c(=O)c2C1c1cccs1 (stereo not given),98.8% (inactive)
12,COC(=O)c1c2c(c(C)[n+]([O-])c1C)C(=O)C=C(NCc1ccc(OC)cc1)C2=O,-30.5% (active)
13,Nc1cccc2c1CN(C1CCC(=O)NC1=O)C2=O (stereo not given),105% (inactive)
14,COc1ccc(-c2nc(N/N=C/c3cccc(Br)c3)nc(N3CCOCC3)c2C#N)cc1,10.7% (inactive)
15,CCn1c(=O)c2c(=O)c3c4c(oc3oc2c2ccccc21)C(=O)c1ccccc1C4=O,-18.8% (active)
16,COc1ccc(CNCCCN2C(=O)c3ccc4c5c(ccc(c35)C2=O)C(=O)N(CCCNCc2ccc(OC)c(OC)c2OC)C4=O)c(OC)c1OC,-61.3% (active)
17,CCN(CC)CCOC(=O)N1c2ccccc2Sc2ccccc21,88.1% (inactive)
18,CCOC(=O)C1C(C(=O)OCC)C2C(=O)C3C(C(=O)OCC)C(C(=O)OCC)C3C(=O)C12 (stereo not given),96.7% (inactive)
19,Clc1ccc2c(NCCNc3nc(-c4ccccc4)cc(-c4ccccc4)n3)ccnc2c1,-46.6% (active)
20,OC(COc1ccccc1)CN1CCN(c2ccc(Cl)cc2)CC1 (stereo not given),83.3% (inactive)

row,Structure (SMILES),growth
1,COc1ccc(-c2c(-c3ccccc3)noc2N)cc1OC,95.2% (inactive)
2,CNCCCOc1c(Br)cc(CCNC(=O)/C(Cc2cc(Br)c(OC)c(Br)c2)=N/O)cc1Br,-57.1% (active)
3,COC(=O)CC(=O)C(=O)OC,100% (inactive)
4,c1ccc(N2CCN(c3nncc4ccccc34)CC2)nc1,96.6% (inactive)
5,CCCCCc1cc[n+](CC(=O)c2ccc(Cl)cc2)cc1,94% (inactive)
6,CC1(C)C(=O)/C(=C\c2ccco2)C[C@]2(C)[C@H]3CC[C@@H]4[C@@H](C(=O)/C=C/c5ccco5)CC[C@@]4(C)[C@]3(C)CC[C@@H]12,81.6% (inactive)
7,O=C(O)C1[S][Sb]([CH](C(=O)O)[CH](C(=O)O)[Sb]2[S]C(C(=O)O)C(C(=O)O)[S]2)[S]C1C(=O)O (stereo not given),94.3% (inactive)
8,COc1ccc2nc(-c3c(-c4ccccc4)nc4ncccn34)[nH]c2c1,98% (inactive)
9,CC1=C(C(=O)OCc2ccccc2)C(c2ccc3c(c2)OCO3)n2c(nc3ccccc32)N1 (stereo not given),-14.7% (active)
10,N=C(N)c1ccc(-c2ccc(-c3ccc4ccccc4c3)s2)s1,-56.4% (active)
11,COc1ccc(CNC(=O)c2c(C)n([O-])c3ccc(OC)cc3[n+]2=O)cc1,92.5% (inactive)
12,CCN(CC)c1nc(SCC(=O)Nc2nc3ccc(C)cc3s2)nc(-c2ccccc2)c1C#N,96.5% (inactive)
13,COc1cccc(-c2nn(-c3ccccc3)cc2-c2ccnc(NCCNS(=O)(=O)c3ccccc3)c2)c1,8.92% (active)
14,COCCOC(=O)C1=C(C)NC(=S)NC1c1ccc2c(c1)OCO2 (stereo not given),92.1% (inactive)
15,CC(C)(C)c1ccc(/C=C/C(=O)Nc2ccc(O)cc2)cc1,-12.6% (active)
16,O=C(NC(=S)N1CC=CCC1)c1ccccc1,125% (inactive)
17,OCCN1CCN(CCCN2c3ccccc3Sc3ccc(C(F)(F)F)cc32)CC1,32.7% (inactive)
18,CNCCNc1nc2ccccc2c2c(=O)c3cccc(C)c3sc12,-39.8% (active)
19,CCS(=O)(=O)N[C@@H]1O[C@H](COC(C)=O)C(OC(C)=O)[C@H](OC(C)=O)C1OC(C)=O (stereo not given in full),117% (inactive)
20,CCCCNCCCCCNc1cc(OC)cc2cccnc12,67.5% (inactive)
